Values joined by “and” are separate entries in the source; they are usually repeats but may differ in a detail not shown here. Equal entries are not always repeated. Inconclusive results are not listed. Some structures have more than one record in an assay (separate samples or runs), and their calls can disagree. Active and inactive are the calls of the source. The calls were made as follows: active = hit-call score of the fitted dose curve at least 0.9, where 1 is the maximum; inconclusive = response in the unintended direction; inactive = score below 0.9.
Test: TOX21_p53_BLA_p2_viability: Viability Assessment in the Tox21 HCT-116 p53 Agonism Beta-lactamase Assay, Phase 2 (AID 2283591);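 also: compound exposure lasted 16 h at 37 °C; actives lower the ATP signal meaning cytotoxicity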
Excerpt: TOX21_p53_BLA_p2 is a cell-based, single-readout assay that uses HCT116, a human intestinal cell line, […] in a 1536-well plate.TOX21_p53_BLA_p2_viability is an assay readout measuring cellular ATP content and detected with CellTiter-Glo Luciferase-coupled ATP quantitation.TOX21_p53_BLA_p2_viability used a type of viability reporter where loss-of-signal activity can be used to understand changes in the cell viability. Furthermore, this assay endpoint can be referred to as a secondary readout, because this assay has produced multiple assay endpoints where this one serves a viability function. To generalize the intended target to other relatable targets, this assay endpoint is annotated to the cell cycle intended target family, where the subfamily is cytotoxicity.
Thawing Method: Place 14 mL of pre-warmed thaw medium into a 15 mL of conical tub. Remove the vial of cells to be thawed from liquid nitrogen and thaw rapidly by placing at 37C in a water bath with gentle agitation for 1-2 minutes. Decontaminate the vial by wiping with 70% ethanol before opening in a biological safety cabinet. Transfer the vial contents drop-wise into 14 mL of thaw medium in a sterile 15-mL conical tub. Centrifuge cells at 900 rpm for 4 minutes and resuspend in thaw medium. Transfer contents to the T75 tissue culture flask containing Thaw Medium and place flask in a humidified 37C/5% CO2 incubator. Switch to growth medium at first passage.Propagation Method: Aspirate medium, rinse once in DPBS, add 0.25% Trypsin/EDTA and swirl to coat the cell evenly. Add an equal volume of Growth Medium to inactivate Trypsin after 2-3 minutes incubation at 37C. Centrifuge cells at 900 rpm for 4 minutes and resuspend in growth medium. Cell should be passage or fed at least twice a week.Assay Protocol: Harvest cells from culture in growth medium and resuspend in assay medium. 2.2 Dispense 4000 cells/5 uL/well into 1536-well black/clear bottom plates using a Multidrop dispenser. After the cells were incubated at 37C for 5 hours, 23 nL of compounds dissolved in DMSO were transferred to the assay plate by a PinTool resulting in a 217-fold dilution. Incubate the plates for 16 hours at 37C, 5% CO2. Add 1 uL of 6X LiveBLAzer FRET B/G (CCF4-AM) Substrate Mixture to each well using a BioRAPTR dispenser and incubate the plates at room temperature for 2 hours. Measure fluorescence intensity at 460 and 530 nm emission and 405 nm excitation by an Envision detector. Data is expressed as the ratio of 460nm/530nm emissions. Add 4 uL of Cell-titer Glo to each well using BioRAPTR and incubate the plates at room temperature for […]. For cell viability readout that measures cytotoxicity, 4 ul/well of CellTiter-Glo reagent was added into the assay plates using a Flying Reagent Dispenser. After 30 min incubation at room temperature, the luminescence intensity in the plates was measured using a ViewLux plate reader.

| Compound | outcome | AC50 |
| --- | --- | --- |
| Cc1nnc2n1-c1ccc(Cl)cc1C(c1ccccc1)=NC2 | inactive | – |
| CCCCCCCCCCCCCCn1cc[n+](C)c1 | inactive | 82.2 µM (active) and 60.1 µM (active) |
| O=C1Nc2ccc(Cl)cc2C(c2ccccc2)=NC1O (stereo not given) | inactive | – |
| FC(F)OC(F)(F)C(F)Cl (stereo not given) | inactive | – |
| CCCCNP(N)(N)=S | inactive | – |
| [O]=[Cd] | inactive | – |
| COC(=O)[C@@H]1[C@H]2CC[C@@H](C[C@H]1OC(=O)c1ccccc1)N2C | inactive | – |
| CCC1(CC)C(=O)NC(=O)N(C)C1=O | inactive | – |
| CCCCCCCCCCCCCCCCCCn1cc[n+](C)c1 | inactive | – |
| CCOP(=O)(O)OCC (tested in a mixture with another compound) | inactive | 72300 nM (active) |
| C[C@]12CC[C@H]3[C@@H](CCC4=CC(=O)CC[C@@H]43)[C@@H]1CC[C@@H]2O | inactive | – |
| CC(=O)O[C@H]1C[C@H](O[C@H]2[C@@H](O)C[C@H](O[C@H]3[C@@H](O)C[C@H](OC4CC[C@@]5(C)C(CC[C@@H]6[C@@H]5CC[C@]5(C)[C@@H](C7=CC(=O)OC7)[C@@H](O)C[C@]65O)C4)O[C@@H]3C)O[C@@H]2C)O[C@H](C)[C@H]1O[C@@H]1O[C@H](CO)[C@@H](O)[C@H](O)[C@H]1O (stereo not given in full) | – | 463 nM (active) |
| N#C/C(N)=C(/N)C#N | inactive | – |
| CCCCCCCCCCCCCC[P+](CCCCCC)(CCCCCC)CCCCCC | inactive | 33.6 µM (active) and 20.1 µM (active) |
| COC(=O)c1ccc(CBr)cc1 | inactive | – |
| CC(C)(C)NCC(O)c1cc(Cl)c(N)c(C(F)(F)F)c1 (stereo not given) | inactive | – |
| CC(C)(C)NC[C@H](O)c1ccc(O)cc1Cl | inactive | – |
| c1ccc(CN2CCNCC2)cc1 | inactive | – |
| CC1NCCOC1c1ccccc1 (stereo not given) | inactive | – |

| Compound | outcome | AC50 |
| --- | --- | --- |
| CC(C)NCC(O)c1ccc(N)c(C#N)c1 (stereo not given) | inactive | – |
| Fc1ccc(C(OCCN2CCN(CCCc3ccccc3)CC2)c2ccc(F)cc2)cc1 | – | 33000 nM (active) |
| [Cl][Sb]([Cl])[Cl] | inactive | – |
| CCN(CC)CCOC(=O)C(O)(c1ccccc1)c1ccccc1 | inactive | – |
| [Cl][Hg][c]1ccccc1 | – | 576 nM (active) |
| ClC(Br)Br | inactive | – |
| CCCC(C)(COC(N)=O)COC(N)=O | inactive | – |
| CC[C@H](OC(C)=O)C(C[C@H](C)NC)(c1ccccc1)c1ccccc1 | inactive | – |
| CCC[CH2][Sn]([CH2]CCC)([CH2]CCC)[O][Sn]([CH2]CCC)([CH2]CCC)[CH2]CCC | – | 708 nM (active) |
| CS(=O)(=O)Cl | inactive | – |
| N#CCc1ccccc1 | inactive | – |
| C=CCN(CC=C)C(=O)C(Cl)Cl | inactive | – |
| CC(C)c1ccc(NC(=O)N(C)C)cc1 | inactive | – |
| CCCCN=C=O | inactive | – |
| COc1cc(CC(C)N)c(OC)cc1Br (stereo not given) | inactive | – |
| C(CCOCC1CO1)COCC1CO1 (stereo not given) | inactive | – |
| c1ccc(P(c2ccccc2)c2ccccc2)cc1 | inactive | – |
| O=[N+]([O-])c1ccc(Cl)cc1 | inactive | – |
